Measurements taken from PubChem BioAssay (NCI).
This is part of a sample that, as a whole, favours compounds with a hit. Of some 79,000 tested, about 15% had one in any assay. Activity calls are given as the source filed them. Rule as the data show it: active = growth inhibition above about 70%; inactive = the rest.

Assays:
[1] = NCI Yeast Anticancer Drug Screen. Data for the rad52 strain (AID 147);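 also: 0% = growth of vehicle-treated control cultures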; conditions: S. cerevisiae rad52 mutant growth inhibition, stronger effect = higher value
Outline: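 DNA repair-defective yeast; compound exposure; growth scored against vehicle controls.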

[2] = NCI Yeast Anticancer Drug Screen. Data for the wt1 strain (AID 149);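 also: 0% = growth of vehicle-treated wt1 cultures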; conditions: S. cerevisiae wt1 strain (SPY 50644) growth inhibition, stronger effect = higher value
Outline: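 Using yeast strain wt1, compound-induced growth inhibition was determined against vehicle-treated cultures.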

[3] = NCI Yeast Anticancer Drug Screen. Data for the rad50EPP+ strain (AID 151);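 also: 0% = growth of vehicle-treated control cultures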; conditions: S. cerevisiae rad50 mutant strain, stronger effect = higher value
Outline: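 rad50EPP+ yeast treated with test compounds. Readout: growth vs vehicle control.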

[4] = NCI Yeast Anticancer Drug Screen. Data for the mgt1 strain (AID 153); conditions: S. cerevisiae mgt1 mutant growth inhibition, stronger effect = higher value
Outline: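 Growth inhibition relative to vehicle controls was scored for the mgt1 yeast strain after compound exposure.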

[5] = NCI Yeast Anticancer Drug Screen. Data for the rad50 strain (AID 155);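 also: 0% = growth of vehicle-only cultures of the same strain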; conditions: S. cerevisiae rad50 strain growth inhibition, stronger effect = higher value
Outline: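 Relative growth inhibition (compound vs vehicle) was measured in yeast with a defined repair-gene alteration.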

[6] = NCI Yeast Anticancer Drug Screen. Data for the mec2-1 strain (AID 157); conditions: S. cerevisiae mec2-1 strain, stronger effect = higher value
Outline: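 Growth inhibition is read against vehicle-treated controls after compound exposure of the mec2-1 yeast strain, which is defective in DNA damage repair or cell cycle control.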

[7] = NCI Yeast Anticancer Drug Screen. Data for the sgs1 mgt1 strain (AID 161);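 also: 0% = growth of cultures given vehicle only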; conditions: S. cerevisiae sgs1 mgt1 strain, stronger effect = higher value
Outline: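 Yeast cells carrying a defined DNA-repair defect were exposed to test compounds. Growth inhibition was measured relative to vehicle-treated controls.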

[8] = NCI Yeast Anticancer Drug Screen. Data for the cln2 rad14 strain (AID 165);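 also: 0% = growth equal to vehicle treated cultures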; conditions: S. cerevisiae cln2 rad14 strain, stronger effect = higher value
Outline: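 Growth inhibition, relative to vehicle-treated controls, is the read-out. The test organism is a yeast strain with defined genetic alterations, cln2 rad14.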

[9] = NCI Yeast Anticancer Drug Screen. Data for the bub3 strain (AID 167); conditions: S. cerevisiae bub3 mutant strain, stronger effect = higher value
Outline: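 Screening used yeast with an engineered genetic alteration affecting cell cycle control. Compound-exposed cultures were compared with vehicle cultures, and reduced growth was taken as inhibition.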

[10] = NCI Yeast Anticancer Drug Screen. Data for the wt2 strain (AID 169);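 also: 0% = growth of vehicle-treated yeast cultures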; conditions: S. cerevisiae wt2 strain growth inhibition, stronger effect = higher value
Outline: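 Compound exposure of yeast; growth compared with vehicle controls; inhibition reported.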

[11] = NCI Yeast Anticancer Drug Screen. Data for the mlh1 strain (AID 171);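 also: 0% = growth of vehicle-treated control cultures of the same strain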; conditions: S. cerevisiae mlh1 strain growth inhibition, stronger effect = higher value
Outline: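 Compounds are applied to a genetically altered yeast strain, and its growth is compared with that of vehicle-treated cultures to give percent inhibition.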

[12] = NCI Yeast Anticancer Drug Screen. Data for the sgs1 strain (AID 173);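 also: 0% = growth of vehicle-only control cultures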; conditions: S. cerevisiae sgs1 mutant, stronger effect = higher value
Outline: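 Compounds applied to genetically altered yeast; growth compared with vehicle-treated cultures to give % inhibition.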

[13] = NCI Yeast Anticancer Drug Screen. Data for the mlh1 rad18 strain (AID 175); conditions: S. cerevisiae mlh1 rad18 strain growth inhibition, stronger effect = higher value
Outline: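 Cells of a genetically altered yeast strain, deficient in DNA damage repair, were treated with compound. Their growth was then compared with that of vehicle-treated cultures to give inhibition.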

[14] = NCI Yeast Anticancer Drug Screen. Data for the rad18 strain (AID 177); conditions: S. cerevisiae rad18 mutant growth inhibition, stronger effect = higher value
Outline: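 Compounds are applied to a repair-deficient yeast strain, and growth is compared with that of vehicle-treated cultures to give percent inhibition.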

[15] = at 5.0 µM (retest, dose inferred, filed as 0.5)
[16] = at 50.0 µM (retest, dose inferred, filed as 5.0)

Measured: growth inhibition

CC[C@@]1(O)C[C@H](OC2CC(N(C)C)C(O)C(C)O2)c2c(O)c3c(c(O)c2[C@H]1OC1CC(N(C)C)C(O)C(C)O1)C(=O)c1cccc(O)c1C3=O (stereo partly drawn)
inactive: [1]; at 1.2 µM 36% | [1]; at 3.7 µM 38% | [1]; at 11.0 µM 35% | [1]; at 33.0 µM 46% | [2]; at 1.2 µM -8% | [2]; at 3.7 µM 4% | [2]; at 11.0 µM 7% | [2]; at 33.0 µM 12% | [2]; at 100.0 µM 42% | [3]; at 1.2 µM 20% | [3]; at 3.7 µM 26% | [3]; at 11.0 µM 25% | [3]; at 33.0 µM 21% | [3]; at 100.0 µM 34% | [4]; at 1.2 µM 16% | [4]; at 3.7 µM 20% | [4]; at 11.0 µM 13% | [4]; at 33.0 µM 18% | [5]; at 1.2 µM 15% | [5]; at 3.7 µM 14% | [5]; [15] 16% | [5]; at 11.0 µM 11% | [5]; at 33.0 µM 27% | [5]; [16] 65% | [6]; at 1.2 µM 10% | [6]; at 3.7 µM -1% | [6]; [15] 10% | [6]; at 11.0 µM 3% | [6]; at 33.0 µM -4% | [6]; [16] 23% | [6]; at 100.0 µM 62% | [7]; [15] 5% | [8]; [15] 8% | [9]; at 1.2 µM 8% | [9]; at 3.7 µM 12% | [9]; [15] -9% | [9]; at 11.0 µM 6% | [9]; at 33.0 µM 10% | [10]; at 1.2 µM -21% | [10]; at 3.7 µM -24% | [10]; at 11.0 µM -44% | [10]; at 33.0 µM -4% | [11]; at 1.2 µM 20% | [11]; at 3.7 µM 20% | [11]; at 11.0 µM 16% | [11]; at 33.0 µM 10% | [12]; at 1.2 µM 14% | [12]; at 3.7 µM 9% | [12]; at 11.0 µM 11% | [12]; at 33.0 µM 18% | [13]; [15] 13% | [13]; [16] 63% | [14]; at 1.2 µM 6% | [14]; at 3.7 µM 12% | [14]; at 11.0 µM 5% | [14]; at 33.0 µM 30%
active: [1]; at 100.0 µM 92% | [4]; at 100.0 µM 87% | [5]; at 50.0 µM 83.1% | [5]; at 100.0 µM 90% | [6]; at 50.0 µM 85% | [7]; [16] 89% | [7]; at 50.0 µM 88.2% | [8]; [16] 71% | [8]; at 50.0 µM 75.8% | [9]; [16] 77% | [9]; at 50.0 µM 83.4% | [9]; at 100.0 µM 84% | [10]; at 100.0 µM 94% | [11]; at 100.0 µM 88% | [12]; at 100.0 µM 89% | [13]; at 50.0 µM 85% | [14]; at 100.0 µM 88%
